An excerpt weighted towards active compounds, which were near 18% of everything screened.
TDP1 block = qHTS Assay for Inhibitors of Tyrosyl-DNA Phosphodiesterase (TDP1); 350,000 tested, 0.28% active; recombinant TDP1, AlphaScreen DNA substrate cleavage; Potency, µM (series often up to 130 µM), most hits filed as inhibitors; Tyrosyl-DNA phosphodiesterase 1 (Homo sapiens), Q9NUW8; AID 485290, 2010; note: nearly all actives have a fitted effect of over 40% in size
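Signal: AlphaScreen proximity between streptavidin donor and anti-FITC acceptor beads on intact substrate. Reaction: Tdp1 1 nM, substrate 15 nM final, 5 min RT after 15 min compound preincubation.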
IL-1B inflam inh = qHTS for Inhibitors of Inflammasome Signaling: IL-1-beta AlphaLISA Primary Screen; activity change, % at 57.5 µM; 360,000 tested, 4.7% active; AID 743279, 2014; THP-1 LPS/ATP IL-1B secretion, AlphaLISA, 16 h; hits give low values; in the data active = activity change below about -50%; inconclusive = mostly about -30% to -49%
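THP-1 cells pretreated 1 hr with compounds (up to 57.5 uM final), then stimulated with LPS (250 ng/mL final) plus ATP (1.25 mM final); secreted IL-1B measured by AlphaLISA after 16 hr, decreased signal indicating inhibition.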
DT40 TDP1 no CPT = qHTS for Inhibitors of human tyrosyl-DNA phosphodiesterase 1 (TDP1): qHTS in cells in absence of CPT; Potency, µM (doses to about 46.2 µM), hits mostly inhibitors; DT40 Tdp1-/- hTDP1 cells, no CPT, ATP luminescence, 48 h; 420,000 tested, 15% active; note: nearly all actives have a fitted effect of over 55% in size
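Readout: luminescence from CellTiter-Glo after 30 min in the dark at RT. Cells: DT40 Tdp1-/- with stable hTDP1, 400/well. Exposure: compounds alone, ≥48 hr, 37 °C.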
Six1-Eya2 inh = qHTS Assay for Inhibitors of the Six1/Eya2 Interaction; AID 651725, 2012; activity change, % (concentration not given with the values); 360,000 tested, 0.56% active; AlphaScreen GST-Six1/His-Eya2 binding, biochemical; hits give low values; Homeobox protein SIX1 (Homo sapiens) + Protein phosphatase EYA2 (Homo sapiens), …; in the data active = activity change below about -65%; inconclusive = mostly about -30% to -63%
Target sequence (O00167 whole entry, looked up): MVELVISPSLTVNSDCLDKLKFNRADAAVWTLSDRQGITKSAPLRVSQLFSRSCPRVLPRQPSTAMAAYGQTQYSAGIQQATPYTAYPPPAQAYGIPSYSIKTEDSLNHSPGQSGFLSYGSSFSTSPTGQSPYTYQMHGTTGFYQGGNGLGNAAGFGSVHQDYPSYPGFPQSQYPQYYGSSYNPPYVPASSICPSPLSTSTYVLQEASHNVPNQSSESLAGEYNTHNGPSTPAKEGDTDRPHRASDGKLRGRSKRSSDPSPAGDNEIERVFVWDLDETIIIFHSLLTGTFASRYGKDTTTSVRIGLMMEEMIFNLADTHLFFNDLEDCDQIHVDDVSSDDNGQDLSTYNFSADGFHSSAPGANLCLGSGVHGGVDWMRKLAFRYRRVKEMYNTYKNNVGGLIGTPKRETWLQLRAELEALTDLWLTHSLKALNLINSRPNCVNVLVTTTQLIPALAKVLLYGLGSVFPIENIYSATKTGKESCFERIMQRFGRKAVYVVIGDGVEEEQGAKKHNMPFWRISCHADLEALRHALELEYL
Target sequence (Q15475 whole entry, looked up): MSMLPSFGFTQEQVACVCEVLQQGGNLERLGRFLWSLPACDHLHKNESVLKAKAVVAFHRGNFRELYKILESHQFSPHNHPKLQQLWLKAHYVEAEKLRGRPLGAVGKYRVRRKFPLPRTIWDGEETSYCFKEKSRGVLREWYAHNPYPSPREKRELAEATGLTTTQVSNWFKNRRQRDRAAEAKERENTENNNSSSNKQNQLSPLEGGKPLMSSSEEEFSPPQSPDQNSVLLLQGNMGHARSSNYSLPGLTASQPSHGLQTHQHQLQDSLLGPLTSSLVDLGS
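Homogeneous AlphaScreen proximity assay pairing GST-Six1 with His-tagged Eya2 (added as 5X mix: 250 nM and 500 nM) in 50 mM Tris pH 8.0, 300 mM NaCl, 1 mM TCEP. Glutathione donor and nickel acceptor beads; 1 h, 37 °C, dark.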
TDP1 cell CPT = qHTS for Inhibitors of human tyrosyl-DNA phosphodiesterase 1 (TDP1): qHTS in cells in presence of CPT; chicken DT40 Tdp1-/-;hTDP1 cells + 20 nM CPT, ATP luminescence, 48 h; Potency, µM (titrated, usually from 46.2 µM), most hits filed as inhibitors; 420,000 tested, 12% active; AID 686979, 2013; note: nearly all actives have a fitted effect of over 55% in size
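Chicken DT40 Tdp1-/- cells complemented with human TDP1, 400 cells/well, exposed to compounds plus 20 nM camptothecin for at least 48 h at 37 C; viability read as ATP content by CellTiter-Glo luminescence.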
CtBP-E1A inh = qHTS Assay for Inhibitors of the CtBP/E1A Interaction; CtBP / adenovirus E1A interaction (AlphaScreen); AlphaScreen GST-E1A/His-CtBP binding, 1536-well; hits give low values; activity change, % (test concentration not listed); 340,000 tested, 0.49% active; in the data active = activity change below about -65%; inconclusive = mostly about -30% to -63%
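Steps: dispense buffer (Tris pH 8.0, NaCl 300 mM, TCEP 1 mM, BSA, Tween 20); add 5X protein mix (GST-E1A, His-CtBP, 125 nM each); pin 23 nL compound; 2 h at 37 °C, dark; add 5X beads (50 ug/mL); 1 h; read.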
A number is an active result; . = inactive; ? = inconclusive; / = no result given. Unless noted, calls come from the whole dose curve; as a rule, active = well fitted curve in the direction sought with a large enough effect; inconclusive = small, poorly fitted or top-dose-only effect, or another doubt; inactive = no such curve, though single readings can be large; an effect the other way counts as inactive or inconclusive.

SMILES | TDP1 block | IL-1B inflam inh | DT40 TDP1 no CPT | Six1-Eya2 inh | TDP1 cell CPT | CtBP-E1A inh
c1ccc2c(c1)oc1c(NCCCN3CCOCC3)ncnc12 | . | . | . | . | . | .
COc1cccc(NC(=S)/C(=C(\[O-])c2ccc([N+](=O)[O-])cc2)[n+]2ccccc2)c1 | . | . | ? | . | ? | .
CCN1C(=O)[C@@H]2[C@@H](c3ccc(-c4ccc(F)cc4)cc3)N3CCCC[C@@]3(C(=O)OC)[C@@H]2C1=O | . | . | 23µM | . | ? | .
COc1ccc(-c2nc(CN3CCC(c4ccccc4)CC3)c(C)o2)cc1OC | . | ? | ? | . | ? | .
Cc1ccc(Sc2ncccc2NC(=O)c2ccccc2Cl)cc1 | . | . | . | . | . | .
COc1cc(/C=C/c2nc3cc(Cl)ccc3c(=O)n2-c2ccc(C)cc2C)cc(OC)c1OC | . | / | ? | / | 16.4µM | /
CC1(Cc2ccc(OC(F)(F)F)cc2)C(=O)Nc2ccc(OC(F)(F)F)cc21 (configuration not stated) | / | . | ? | . | ? | .
CCOC(=O)C(C)Sc1ccc2nnc(-c3ccc(F)cc3)n2n1 (configuration not stated) | . | . | ? | . | ? | .
COc1ccc(CCNC(=O)CNCC2CCCO2)cc1OC (configuration not stated) | . | . | . | . | . | .
O=C1CN(/N=C/c2ccc([N+](=O)[O-])o2)C(=O)N1 | . | . | 16µM | . | 21µM | .
CCOc1ccc(C(=O)NCC(=O)NCC(c2ccco2)N2CCCCC2)cc1OCC (configuration not stated) | / | . | ? | . | . | .
CC(C)(C)C(=O)CSc1nc2ccsc2c(=O)n1Cc1ccccc1Cl | . | / | 15µM | / | 21µM | /
CCc1ccc(NC(=O)Nc2ccon2)cc1 | . | ? | . | . | ? | .
CCOC(=O)c1cc(-c2ccccc2)n(CC(=O)NC2CCC(C)CC2)c1C (configuration not stated) | . | / | 12µM | / | 15µM | /
C=CC[C@@H](CC(=O)N(CCO)Cc1ccccc1)C(=O)N[C@H](COC(=O)[C@@H](CC=C)CC(=O)OC(C)(C)C)Cc1c[nH]c2ccccc12 | . | -56 | 23µM | . | 18µM | .
CCOC(=O)c1cc(-c2ccccc2)sc1NC(=O)C(C)OC(=O)c1ccncc1 (configuration not stated) | . | . | 18µM | . | 23µM | .
O=Cc1ccccc1Cl | . | / | / | / | / | /
COc1cccc(C(c2nnnn2C2CCCCC2)N2CCN(C/C=C/c3ccccc3)CC2)c1OC (configuration not stated) | / | / | 13µM | . | 16µM | ?
CC(=O)Nc1ccc(S(=O)(=O)N2CCC(c3nc4ccccc4[nH]3)CC2)cc1 | . | . | . | . | ? | .
Cc1ccccc1-c1nn2c(=O)cc(CN3CCN(C(=O)/C=C/c4ccccc4)CC3)nc2s1 | . | / | ? | / | 16µM | /
CC(=O)C(=Cc1cccc(C#N)c1)C(=O)c1ccccc1 | / | -118 | 16µM | . | 16µM | .
O=C(NCc1ccc(C(F)(F)F)cc1)C12CN(Cc3ccccc3)CC1C(c1cccc([N+](=O)[O-])c1)=NO2 (configuration not stated) | . | . | 16.4µM | . | . | .
COc1ccc(CCNC(=O)CN2CCN(c3cccc(Cl)c3)CC2)cc1OC | . | . | 21µM | . | 21µM | .
Cc1cc[n+](CCC2CCCCC2)c2ccccc12 | / | / | 0.89µM | / | 1.3µM | /
O=[N+]([O-])c1cc(-c2nnc(Nc3ccc(O)cc3)c3ccccc23)ccc1N1CCOCC1 | . | / | 14.6µM | ? | 16.4µM | ?
SMILES | TDP1 block | IL-1B inflam inh | DT40 TDP1 no CPT | Six1-Eya2 inh | TDP1 cell CPT | CtBP-E1A inh
CC(C)(C)OC(=O)N1CCC(c2c(C(=O)N3CCN(c4ccccn4)CC3)cnn2-c2ccccc2Cl)CC1 | . | / | 18µM | / | ? | /
Nc1c(N(CCC2=CCCCC2)C(=O)C2CC2)c(=O)[nH]c(=O)n1Cc1ccccc1 | . | . | . | . | . | .
Cc1ccc(OCC(=O)NCc2ccccn2)c(Br)c1 | . | . | . | . | . | .
Oc1ccc(/C=N/Nc2cc(N3CCOCC3)nc(N3CCOCC3)n2)cc1 | / | ? | 20.6µM | . | 16.4µM | .
O=c1cc(-c2ccccc2Cl)oc2c([N+](=O)[O-])c(O)cc(O)c12 | . | -74 | 26µM | ? | 23µM | /
CCOC(=O)C1=NOC2(C1)C(=O)Nc1ccc(OC(F)(F)F)cc12 (configuration not stated) | / | . | 16µM | . | ? | .
CS(=O)(=O)Nc1cccc(NC(=O)c2ccc(-c3ccc(F)c(F)c3)c3ccoc23)c1 | / | ? | ? | . | ? | .
COc1cc2c(cc1OC)C(C)N(C(=O)c1sccc1C)CC2 (configuration not stated) | . | ? | . | . | ? | .
CC1Cc2ccccc2N1S(=O)(=O)c1cnc[nH]1 (configuration not stated) | . | . | . | . | . | .
O=C(COc1ccc(C(=O)c2ccc(F)cc2)cc1)Nc1cccc(S(=O)(=O)N2CCOCC2)c1 | . | ? | 11.6µM | . | 23.1µM | .
Cc1ccc(SCc2c(C#N)c3ccccc3n2C)cc1 | . | . | 21µM | . | 21µM | .
CCN(c1ccccc1)S(=O)(=O)c1ccc2[nH]cc(C(=O)N3CCOCC3)c(=O)c2c1 | 50.1µM | . | . | . | . | .
O=C(NC(=S)NC1CCS(=O)(=O)C1)c1ccccc1F (configuration not stated) | . | . | . | . | . | .
CCc1cccc(CC)c1NC(=O)CN1CCN(S(=O)(=O)c2ccccc2)CC1 | . | . | . | . | . | .
COc1ccc(C(C(=O)NC(C)(C)C)n2c(=O)c(-c3cc4ccccc4[nH]3)nc3ccccc32)cc1 (configuration not stated) | / | . | ? | . | ? | .
CC(C)(C)OC(=O)N1CCC(c2c(C(=O)NC3CCCCC3)cnn2-c2ccc(F)cc2F)CC1 | . | / | ? | / | 21µM | /
COCCn1c(SCc2csc(-c3ccccc3)n2)nc2ccccc21 | . | ? | 18µM | . | 16µM | .
Cc1ccc(NCc2nc3ccccc3n2CCOc2ccccc2C)cc1 | . | / | ? | / | ? | /
COCCNC(=O)c1cc2cc3ccc(OC)cc3nc2o1 | / | . | . | . | . | .
CCN(c1ccccc1)S(=O)(=O)c1ccc(NC(=S)NC(=O)c2cccs2)cc1 | . | . | 23.1µM | . | ? | .
